# Bioassay records (PubChem)
# A selection follows.
# LmPK act – activators of Leishmania mexicana pyruvate kinase; 290,000 tested, under 10 active; activity change, negative = inhibition, % at 57.5 µM; purified LmPK, Kinase-Glo ATP luminescence, 1 h; Q27686; AID 1722; calls by dose curve
# Target sequence (Q27686 whole entry, looked up): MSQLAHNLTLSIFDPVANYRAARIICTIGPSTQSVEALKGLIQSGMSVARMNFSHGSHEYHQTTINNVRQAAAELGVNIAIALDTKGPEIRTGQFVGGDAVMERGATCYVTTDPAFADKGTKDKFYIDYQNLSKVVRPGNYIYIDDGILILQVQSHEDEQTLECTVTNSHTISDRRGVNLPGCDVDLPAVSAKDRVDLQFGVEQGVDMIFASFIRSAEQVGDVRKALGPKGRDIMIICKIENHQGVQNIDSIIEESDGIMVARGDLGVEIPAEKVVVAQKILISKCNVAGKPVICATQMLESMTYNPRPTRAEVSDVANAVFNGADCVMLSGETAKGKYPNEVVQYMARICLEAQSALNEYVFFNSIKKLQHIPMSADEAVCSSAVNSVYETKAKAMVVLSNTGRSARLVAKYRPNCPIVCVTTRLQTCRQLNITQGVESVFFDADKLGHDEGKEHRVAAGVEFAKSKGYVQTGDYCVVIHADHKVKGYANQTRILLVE
#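 Purified L. mexicana pyruvate kinase (0.1 nM) with 0.5 mM PEP and 0.1 mM ADP in pH 7.2 imidazole buffer, 1 h at RT. ATP formed measured by Kinase-Glo luminescence; normalized to uninhibited and no-enzyme wells.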
# An asterisk follows results filed as active.
SMILES,LmPK act
COc1cccc(Cc2n[nH]c(=S)n2Cc2ccco2)c1,-45
COc1ccc2oc(C(=O)NCCN3CCOCC3)c(C)c2c1OC,-36
O=C1CSC(=S)N1N1C(=O)c2cccc([N+](=O)[O-])c2C1=O,-32
CCc1c(C)c(C#N)c2[nH]c3ccccc3n2c1=S,-60
Cc1cc(/C(N)=N/OC(=O)c2ccccc2Cl)no1,-71
Cc1cc(C)c(Nc2cc(S(=O)(=O)O)c(N)c3c2C(=O)c2ccccc2C3=O)c(C)c1,-54
CCOc1ccc(NC(=O)Nc2ccccc2SC)cc1,-87
Cc1ccc(C)c(-n2cc[nH]c2=S)c1,-38
CC(=O)Oc1c(Br)cc(N(C(C)=O)S(=O)(=O)c2ccccc2)c2ccccc12,-48
C/C(=N/NC(=O)c1ccoc1C)c1ccc(NC(=O)c2ccncc2)cc1,-39
CC(C)OCCCn1c(-c2ccc(Br)cc2)c[nH]c1=S,-64
COc1cccc(/C=N/NC(=O)c2ccoc2C)c1,-76
Cc1ccc(SCc2cn3c(C)csc3n2)cc1,-57
Cc1cc(NC(=O)c2ccc(Br)o2)ccc1NC(=O)c1ccco1,-42
COc1ccc(Cn2c(=S)[nH]c3ccsc3c2=O)cc1,-44
Cc1ccccc1/C(N)=N/OC(=O)c1cccs1,-54
CCCCc1ccc(NC(=O)C(C)CC)cc1 (stereo not drawn),-48
COc1ccc(N=Nc2n(C)c3ccccc3[n+]2C)cc1,-103
CC(=O)NC(CSC(CC(=O)c1ccco1)c1ccc(C)cc1)C(=O)O (stereo not drawn),-44
Cc1ccc(CCC(=O)Nc2ccccc2F)s1,-51
Cc1cc(N=Nc2ccc(C)c(N=Nc3cc(C)c(N)cc3N)c2)c(N)cc1N,-71
COC(=O)c1cnc(SCC(=O)c2ccccc2)n1C,-40
C=CCn1c(-c2ccc3ncccc3c2)n[nH]c1=S,-43
O=C(N=Nc1ccc(NOC(=O)c2ccccc2Br)cc1)c1ccccc1O,-50
FC(F)(F)c1ccc(Cl)c(-n2c(-c3cc(C4CC4)[nH]n3)n[nH]c2=S)c1,-56
SMILES,LmPK act
COc1cc(Cl)c(C)cc1NC(=O)COC(=O)c1cc[n+]([O-])cc1,-81
C=CCc1c(C)[nH]c2c(OC)cccc2c1=S,-74
Cc1ccc(C2CC2c2n[nH]c(=S)n2-c2cccc(Cl)c2)cc1 (stereo not drawn),-47
O=C(OCc1csc(-c2ccccc2)n1)c1ccccc1O,-32
Clc1ccc(-c2cn3c(n2)-c2ccccc2C3)cc1Cl,-63
CCC(=O)NC1=C(Cl)C(=O)C(NC(=O)CC)=C(Cl)C1=O,-47
O=c1c2c(-c3ccccc3)csc2nc2c3ccccc3c(NCCN3CCOCC3)nn12,-32
CSc1nc(N)n2nc(-c3ccccc3)cc2n1,-79
O=C(N/N=C/c1ccc([N+](=O)[O-])cc1)c1[nH]ncc1Br,-39
Oc1ccc(N2CCN(Cc3cc4c(cc3Br)OCCO4)CC2)cc1,-42
O=C(/C=C/c1ccnc2ccccc12)c1cccs1,-59
O=C(NNc1cc(Br)c(O)c(Br)c1)c1ccccc1,-38
Cc1ccc(C)c2nc3sc(C(=O)O)cc3cc12,-46
O=C(NC(=S)N1CCOCC1)c1cc2ccccc2o1,-31
O=c1nc(N/N=C/C=C/c2ccccc2)cn[nH]1,-32
Cc1nonc1C(=O)N/N=C/c1ccccc1,-121
Cc1ccc(-c2ccc(=O)n(CCC(=O)N3CCN(c4cccc(C)c4)C(C)C3)n2)cc1 (stereo not drawn),4
COc1ccc(N/N=C(C)/C(=N/O)C(=O)Nc2ccccc2)cc1,-33
Cc1c(Cl)c(-c2n[nH]c(=S)n2-c2ccc(F)cc2)nn1C,-31
COc1cc(/C=C2\SC(=Nc3ccc(Cl)c(C(=O)O)c3)NC2=O)c(Br)c(Br)c1O,-30
CC1CCN(c2ccc(-c3cccs3)nn2)CC1,-38
CC(C(=O)O)c1ccc(N2Cc3ccccc3C2=O)cc1 (stereo not drawn),-44
CCc1ccc(C(=O)COC(=O)c2ccccc2OC)cc1,-31
Cc1ccc(S(=O)(=O)N2C(=O)[C@@H]3Cc4ccccc4CN3C2=O)cc1,-36
O=C(Cc1ccccc1)NCc1n[nH]c(=S)n1-c1ccc(Br)cc1,-35
SMILES,LmPK act
COC(=O)c1sccc1NC(=O)Nc1cccc(F)c1,-78
N/C(=N\OC(=O)CCC1CCCC1)c1ccccn1,-54
CC(C)Oc1ccc(CCc2n[nH]c(=S)n2-c2ccccc2)cc1,-65
S=c1[nH]nc(C2CCCCC2)n1/N=C/c1c(Cl)cccc1Cl,-40
Cc1ccc(C(=O)O/N=C(\N)c2nonc2N)cc1,-107
COC(=O)c1ccc(-c2nc3ccccc3[nH]2)cc1,-54
Oc1c(Br)cc(Br)cc1C=NCc1ccc(F)cc1,-54
C=CCN1C(=O)/C(=c2\sc3nc(=O)c(Cc4ccccc4Cl)nn3c2=O)c2ccccc21,-49
COc1cc(-c2n[nH]c(=S)n2-c2cc(C(F)(F)F)ccc2Cl)cc(OC)c1OC,-40
CC(c1ccc(F)cc1)n1c(-c2cccs2)n[nH]c1=S (stereo not drawn),-31
[O-][n+]1c2ccccc2[n+]([O-])c2cc(O)ccc21,-38
O=C1C=CC(=O)N1N(c1ccccc1)c1ccccc1,-46
CSCCC1NC(=S)N(Cc2ccccc2)C1=O (stereo not drawn),-50
COc1ccc(-c2cc(C(=O)Nc3cccc(O)c3)no2)cc1,-30
O=C(Nc1ccc(C(=O)N2CCCCC2)cc1)C1=CSCCO1,-46
Cn1cccc1/C=N/NC(=O)c1ccn[nH]1,-31
